Where “and” joins values, the source holds several entries; their conditions need not be identical. Identical values can stand only once. Compounds without any hit were thinned out: in the full panel of roughly 83,000, 20% have a hit.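 Cells were grown in 96-well plates and exposed to the test compound at a single concentration for 48 hours; results are reported as percent growth, with values below 10 considered active.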 Calls of active or inactive are those of the source.
What follows are compounds tested on MDA-MB-468 breast (assay: NCI-60 one-dose screen, 48 h (100 = growth as untreated, 0 = no growth, -100 = all killed)). Conditions: 10 µM unless noted.

Row | SMILES | growth
1 | O=c1[nH]c(-c2ccc(Cl)cc2)nc2sc3c(c12)CCCC3 | 82.2% (inactive)
2 | CCOC(=O)c1cnn(CC(O)c2ccc(F)cc2)c1NC(=O)Nc1ccccc1F (stereo not given) | 85.8% (inactive)
3 | O=C(N/N=C/[C@@H](O)[C@H](O)[C@H](O)CO)c1ccc(NC(=O)c2cccnc2)cc1 | 101% (inactive)
4 | Cc1nc2c(c(=O)[nH]1)C(c1ccccc1)c1ccc3ccccc3c1O2 (stereo not given) | 22.9% (inactive)
5 | CCN(CC)CCCC(C)Nc1c2ccc(Cl)cc2nc2cc(OC)c(OC)cc12 (stereo not given) | -44% (active)
6 | CC(=O)N(C)c1ccc(Nc2ccc(Nc3ccc(N(C)C(C)=O)cc3)c3c2C(=O)c2ccccc2C3=O)cc1 | 30.9% (inactive)
7 | Clc1ccccc1/C=C/c1nn2c(-c3ccncc3)nnc2s1 | 97.4% (inactive)
8 | Cc1cc(Br)ccc1-n1cc(C#N)c(N)c1C(=O)c1ccc(Br)cc1 | 93.4% (inactive)
9 | O=C1/C(=C/c2ccc([N+](=O)[O-])cc2)COc2ccc(O)cc21 | 77.3% (inactive)
10 | O=S(=O)(Nc1ccccn1)c1ccc(N=Nc2ccc(O)c3ncccc23)cc1 | 4.46% (active)
11 | O=S(=O)(Oc1ccc(-c2ccc3sccc3c2)cc1)c1ccc(F)cc1 | 86.9% (inactive)
12 | COc1cccc(-c2nc3occn3c2-c2ccnc(NCCNS(=O)(=O)c3cccc4ccccc34)n2)c1 | 98.1% (inactive)
13 | O=C(Nc1cccc(-n2cc(-c3ccncc3)c(-c3cc(O)cc(Cl)c3)n2)c1)Nc1ccc(Cl)c(Cl)c1 | -1.88% (active)
14 | COC(=O)c1ccc(NC(=O)c2ccc(-c3cccc([N+](=O)[O-])c3)o2)cc1 | 96.5% (inactive)
15 | COc1ccc(CNS(=O)(=O)/N=C2\NC(=O)NC2=C(Cl)Cl)cc1 | 19.4% (inactive)
16 | COc1ccc(Nc2c3ccccc3nc3ccccc23)cc1 | 14.1% (inactive)
17 | CC1(C)S[C@@H]2[C@H](NC(=O)[C@H](C(=O)O)c3cccs3)C(=O)N2[C@H]1C(=O)O | 102% (inactive)
18 | NC(=O)c1c(NC(=O)/C=C/c2cccs2)sc2c1CCC(=O)C2 | 37.2% (inactive)

Row | SMILES | growth
19 | O=C(/C=C/c1ccc(Cl)cc1)c1ccccc1 | 89.7% (inactive)
20 | Cc1sc2nc(NCc3ccccc3Cl)[nH]c(=O)c2c1C | 101% (inactive)
21 | NC(=O)c1cc(I)ccc1NC(=O)COc1ccc(Cl)cc1Cl | 71.7% (inactive)
22 | CCN(CC)CCNc1cc(-c2cccc(OC(F)(F)F)c2)nc2ccc(N3CCCC3)cc12 | 28.6% (inactive) and -38.3% (active) and 0.911% (active)
23 | COc1ccc2c(c1)c(-c1nc(-c3c[nH]c4c(Cl)nccc34)cs1)cn2C | -23% (active)
24 | CC(=O)OC1CC2C(C)(C)OC3CC(=O)OCC32C2CCC3(C)C(=CCC3c3ccoc3)C12C (stereo not given) | 39.1% (inactive)
25 | CCC(=O)Oc1ccc2c(c1)CC[C@@H]1[C@@H]2CC[C@]2(C)C[C@H](OC(=O)CC)C[C@@H]12 | 47.9% (inactive)
26 | COc1cc(-c2nnc(-c3nc(-c4cc(OC)c(OC)c(OC)c4)n4ccccc34)o2)ccc1N | 97.7% (inactive)
27 | O=C(Nc1cc(=O)[nH]c(=O)[nH]1)C(Cl)Cl | 98.5% (inactive)
28 | Cc1ccc2c(n1)C[C@H](C(C)(C)O)CC[C@H]2C | 108% (inactive)
29 | COc1ccc(C2CC(=O)Nc3c2c(C)nn3-c2nc3ccccc3[nH]2)cc1 (stereo not given) | 101% (inactive)
30 | Cc1ccc(/C=C(\C#N)C(=O)Nc2ncc(Cc3cc(Cl)ccc3Cl)s2)o1 | 69.6% (inactive)
31 | NC(=O)CC1(c2ccccc2)CCCCC1 | 104% (inactive)
32 | COc1cc(/C=C2\CCCC3=C2N=C2SC(C)=NN2C3c2cc(OC)c(OC)c(OC)c2)cc(OC)c1OC (stereo not given) | 19.8% (inactive)
33 | COc1cc(C2NC(c3ccc(Cl)cc3)C(C)/C(=N/NC(N)=S)C2C)cc(OC)c1OC (stereo not given) | 88% (inactive)
34 | C#CCNC(=O)[C@]1(C)CC[C@]2(C)CC[C@@H]3C(=CC[C@H]4[C@@]3(C)CC[C@H]3C(C)(C)C(=O)CC[C@]43C)[C@@H]2C1 | 104% (inactive)
35 | CC(=O)OC[C@]12CC[C@@H](c3cn(Cc4ccc(Cn5cc([C@@H]6CC[C@]7(COC(C)=O)CC[C@]8(C)[C@H](CC[C@@H]9[C@@]%10(C)CC[C@H](OC(C)=O)C(C)(C)[C@@H]%10CC[C@]98C)[C@@H]67)nn5)cc4)nn3)[C@@H]1[C@H]1CC[C@@H]3[C@@]4(C)CC[C@H](OC(C)=O)C(C)(C)[C@@H]4CC[C@@]3(C)[C@]1(C)CC2 | 102% (inactive)

From PubChem BioAssay (NCI)
